High-throughput results: PubChem BioAssay, National Center for Advancing Translational Sciences (NCATS)
Lassa entry inh = blocks Lassa virus binding to or entry into cells | Lassa virus pseudotype entry inhibition, cell reporter | Potency, µM (top dose mostly 37.9 µM), for inactives: at the top dose activity change, negative = inhibition, hits mostly inhibitors | actives 1.2% (n = 300,000) | AID 540256; calls by dose curve; tested in HEK293 cells; also: potency is read from the fitted curve at half-maximal effect; nearly all actives have a fitted effect of over 50% in size
MARV entry inh = Marburg virus entry inhibition | actives 1.8% (n = 300,000) | Potency, µM (doses to about 37.8 µM), for inactives: at the highest dose activity change, negative = inhibition, most hits filed as inhibitors | Marburg virus pseudotyped entry inhibition, cell reporter; calls by dose curve; tested in HEK293 cells; also: potency is read from the fitted curve at half-maximal effect
FMDV antiviral = blocks foot and mouth disease virus. FMDV antiviral cell-based qHTS. Potency, µM (doses to about 57.9 µM), without a hit: at the top dose activity change, negative = inhibition, usual class: inhibitors. actives 1.2% (n = 410,000). AID 1159524; calls by dose curve; tested in HEK293T cells; also: read-out not given here; potency is read from the fitted curve at half-maximal effect; nearly all actives have a fitted effect of over 45% in size
HCMV inh = inhibitors of human cytomegalovirus; HFF cells, HCMV-luciferase reporter, 72 h; hits give low values; activity change, negative = inhibition, % at 57.5 µM; actives 4.5% (n = 410,000); AID 1259415; in the data active = activity change below about -60%; inconclusive = no clear call, values can overlap the other calls; inactive = above about -39%
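HFF cells seeded 16 h at 37C, treated with compounds, infected with luciferase-reporter HCMV at MOI 1 PFU/cell; luciferase read at 72 h post infection, normalized to buffer-only and Salinomycin controls.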
HCV inh = HCV inhibition. actives 3.4% (n = 340,000). Huh7.5.1 HCVcc-Cre infection, luciferase reporter, 44 h. Potency, µM (series often up to 41.8 µM), inactives show at the top dose activity change, negative = inhibition, hits mostly inhibitors. AID 651820; active = well fitted inhibition curve with a large enough effect; inconclusive = small, poorly fitted or top-dose-only effect, or another doubt; inactive = no such curve, though single readings can be large or run the other way; also: potency is read from the fitted curve at half-maximal effect
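Infectious HCVcc-Cre (~0.5 moi) was added to cells just after compound, with cells seeded 4 h earlier at 1,000 per well. Luciferase activity after 44 h culture reported infection; substrate was incubated 15 min at room temperature before reading.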
* marks the source's active call; other numbers are inactive results; ? = inconclusive; . = no result given; [ ] = another dose, or the depositor's remark. A selection: hits, their analogues and other compounds. The true share with any hit is near 7.9%. % is scaled to controls: 0 for no effect and ±100 for the full control effect.

SMILES	Lassa entry inh	MARV entry inh	FMDV antiviral	HCMV inh	HCV inh
Nc1c(C(=O)Nc2cccc(C(=O)O)c2)sc2nc3c(cc12)CCCC3	3.2µM*	?	6.3µM*	95	4%
CCOCCCNC(=S)NCCNc1nc2ccc(C)cc2cc1C#N	-3%	0%[46.1 µM]	17%	32	?
Cc1cc(N2CCCC2)c(F)cc1/C=C\[N+](=O)[O-]	?	-11%[46.1 µM]	22µM*	-4	5%
COc1ccc(CN(C)C(=O)c2oc3ccccc3c2CSC)cc1F	-17%[46.1 µM]	?	7%	-16	?
FC(F)(F)c1cccc(N2CCN(C(=S)NC3CCCC3)CC2)c1	-26%	?	20µM*	-29	32µM*
Cc1ccc(C(=O)NCC(C)(C)N2CCOCC2)s1	-2%	9%	9%	54	21%
Cc1ccccc1-c1cccc([C@@H]2C[C@H]3[C@H](CON3C)CN2C(=O)CCc2ccccc2)c1	.	.	-15%	2	-23%
CN(C(=O)Nc1cccc(C(F)(F)F)c1)C1CCCCC1	?	-5%[46.1 µM]	20%	-63*	1%
CCN(CC(=O)Nc1ccc2c(c1)OCO2)Cc1nc2ccccc2c(=O)[nH]1	-9%	-6%[46.1 µM]	10%	-100*	-14%
O=S(=O)(c1cccc(-c2csc(N/N=C/c3ccco3)n2)c1)N1CCOCC1	.	.	28µM*	?	?
CCCOc1ccc(F)cc1-c1cc(C(=O)Nc2ccc(OC)c(OC)c2)[nH]n1	.	.	-12%	-1	.
CCOC(=O)/C(=C\c1ccc([N+](=O)[O-])o1)NC(=O)c1ccccc1	-12%	2%	.	.	?
CCc1ccccc1NC(=O)CSc1ncc(S(=O)(=O)c2ccc(C(C)C)cc2)c(N)n1	-25%[46.1 µM]	.	?	-29	.
CCOCCn1ccc2c(OCC(=O)Nc3ccc(OC)c(OC)c3)cccc2c1=O	-9%	?	25µM*	?	?
CC1CCCC(NC(=O)COC(=O)c2cc(=O)[nH]c3ccccc23)C1C (configuration not stated)	.	.	-17%	19	16%
COc1ccc(OCCSc2nnc(C)n2-c2ccccc2)cc1	9.2µM*	?	-16%	-13	1%
CC(OC(=O)c1ccc2c(=O)n3c(nc2c1)CCCCC3)C(=O)Nc1ccc(F)cc1Cl (configuration not stated)	-2%	18%	-12%	-27	19%
CCC(=O)N1CCc2cc(Br)cc(S(=O)(=O)NCCN3CCCCC3CC)c21 (configuration not stated)	15%	?	39%	22	2.5µM*
CCCCC(=O)N=c1sc2c(OC)ccc(OC)c2n1C	.	.	-7%	-39	-2%
C(=N\Nc1nncc2ccccc12)/c1ccccn1	1.1µM*	?	?	-98*	3.2µM*
O=C(CSc1nnnn1C1CC2CCC1C2)Nc1ccnc2ccccc12 (configuration not stated)	?	?	40µM*	-76*	-15%
Cc1ccc(-c2cc(C(=O)Nc3ccc(S(=O)(=O)N4CC(C)OC(C)C4)cc3)[nH]n2)c(O)c1 (configuration not stated)	-16%	-9%	-27%	?	4%
CC(C)C(=O)N1CCN(c2ccc(NC(=O)COc3ccccc3[N+](=O)[O-])cc2)CC1	?	?	16µM*	?	?
COC(=O)c1cccc(Nc2nc(-c3cccnc3)nc3ccccc23)c1	-15%[46.1 µM]	?	?	-9	7.1µM*
CCOC(=O)N1CCC(NC(=O)c2cc(COc3ccc(F)cc3Cl)on2)CC1	1%	-9%	-10%	-11	.
SMILES	Lassa entry inh	MARV entry inh	FMDV antiviral	HCMV inh	HCV inh
CC(c1ccccc1C(O)(c1ccccc1)c1ccccc1)N(C)C (configuration not stated)	-17%	-7%	-14%	-69*	6%
COc1ccc(-c2nc3cnc(Nc4cccc(OC(F)(F)F)c4)cc3n2C)cc1OC	.	.	.	7	.
COc1ccccc1/C=C/C(=O)c1ccc(Cl)cc1	4%	13%	-30%	14	?
Cc1c(Cl)cccc1NC(=S)NCCc1ccc(C(F)(F)F)cc1	?	10µM*	-22%	-33	11µM*
Cc1cccc(NC(=O)c2onc3c2CCCC3)n1	?	1.3µM*	?	-23	-6%
CCOC(=O)c1ccc(NC(=O)c2cccc(S(=O)(=O)N3CCN(C(C)=O)CC3)c2)cc1	-13%[46.1 µM]	-14%[46.1 µM]	1%	-40	10µM*
COC(=O)[C@H](C=C[C@H](C)Cc1cc(Br)cc(OCc2ccccc2)c1OC)OCc1ccccc1	.	-15%[14.2 µM]	.	.	.
Cc1ccccc1/C=C/c1nc2ccccc2c(=O)[nH]1	?	?	3%	67	-24%
O=C(c1cc(COc2ccc(F)cc2Cl)on1)N(Cc1ccncc1)CC1CCCO1 (configuration not stated)	?	-15%[46.1 µM]	-15%	-61*	?
CCCCCOc1ccc(C(=O)CCC(=O)N2CCCC2)cc1	?	-17%[46.1 µM]	-16%	-18	-27%
O=C(NCc1ccccc1)C(=O)NCC1OCCN1S(=O)(=O)c1ccc([N+](=O)[O-])cc1 (configuration not stated)	.	.	-8%	-78*	-3%
CNc1cc(N2CCCC2)ccc1[N+](=O)[O-]	0%	6%[46.1 µM]	21%	10	25µM*
CC(Oc1cccc(Cl)c1)C(=O)Nc1cc(S(=O)(=O)N2CCOCC2)ccc1N1CCCCC1 (configuration not stated)	?	?	?	-36	22µM*
CC1CCCCN1CCCNC(=O)Cn1ncc2c3ccccc3n(Cc3ccccc3F)c2c1=O (configuration not stated)	-2%[46.1 µM]	-3%[46.1 µM]	-25%	-74*	.
Cc1ccc(N(CC(=O)N2CCN(c3cc(C)ccc3C)CC2)S(=O)(=O)c2c(C)nn(C)c2C)cc1	-26%[46.1 µM]	?	-29%	-72*	.
CC(=O)N[C@H](C(=O)O)C(C)(C)SN=O	1%	?	.	.	.
C/C(=N\NC(=O)c1ccc(Cn2cc(Br)cn2)o1)c1ccc(NC(=O)c2ccoc2C)cc1	-25%	?	-7%	24	7.1µM*
O=c1[nH]c(=O)n(-c2cc(Br)c(O)c(Br)c2)cc1Br	.	.	2%	46	17%
CCCCN(C)C(=O)c1cc2cc3ccc(OC)cc3nc2s1	?	10µM*	-51%	50	11µM*
COC(=O)[C@]12CCCCC=C1N(CCC1=CCCCC1)C(=O)[C@H](CC(=O)NCCCN1CCCC1=O)C2	.	.	-22%	7	.
COC(=O)c1ccccc1NC(=O)C1CC=CCC1C(=O)O (configuration not stated)	2%	30%	9%	-60*	15%
Oc1ccc(N=Nc2ccc(Br)cc2)c(O)c1	.	.	48%	13	-15%
COc1ccc(C2CC(c3ccccc3)=NN2c2ccc(S(N)(=O)=O)cc2)cc1OC (configuration not stated)	11µM*	?	0%	-7	-29%
CC(C)COc1ccc(C(=O)NNC(=O)c2ccc(=O)[nH]c2)cc1	.	.	0%	-21	5%
O=[N+]([O-])c1nn(-c2ccccc2)n(O)c1=NC1CCN(Cc2ccccc2)CC1	?	?	-18%	?	2µM*
